Assay results reported in PubChem BioAssay (Tox21).
Records with an inconclusive call do not appear. Entries that show only a call come without a potency. Active and inactive are the calls of the source. Unless noted, calls come from the whole dose curve.

How the values were obtained:
[1] = Nuclear factor erythroid 2-related factor 2/antioxidant responsive element (Nrf2/ARE) small molecule agonists: qHTS cell viability counter screen in human keratinocytes (AID 1919968; active = well fitted curve in the direction sought with a large enough effect in the repeat runs; an effect the other way counts as inactive or inconclusive; note: nearly all actives have a fitted effect of over 55% in size; note: potency is the fitted concentration of half-maximal effect)
In short: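 Parallel cytotoxicity read: KeratinoSens HaCaT cells, compound treatment 23 h, viability by CellTiter-Fluor fluorescence 1 h post-reagent.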

[2] = Nuclear factor erythroid 2-related factor 2/antioxidant responsive element (Nrf2/ARE) small molecule agonists: luciferase reporter gene qHTS assay in human keratinocytes (AID 1919969); note: nearly all actives have a fitted effect of over 35% in size; note: potency is the fitted concentration of half-maximal effect
[3] = biological target: Gonadotropin-releasing hormone receptor (Homo sapiens) (UniProt P30968); test: Human gonadotropin-releasing hormone receptor (GnRHR) small molecule agonists, calcium flux assay in GnRHR-HEK293 cells (AID 1920063); note: nearly all actives have a fitted effect of over 35% in size; note: potency is the fitted concentration of half-maximal effect
Gonadotropin-releasing hormone receptor (Homo sapiens), sequence (P30968 whole entry, looked up): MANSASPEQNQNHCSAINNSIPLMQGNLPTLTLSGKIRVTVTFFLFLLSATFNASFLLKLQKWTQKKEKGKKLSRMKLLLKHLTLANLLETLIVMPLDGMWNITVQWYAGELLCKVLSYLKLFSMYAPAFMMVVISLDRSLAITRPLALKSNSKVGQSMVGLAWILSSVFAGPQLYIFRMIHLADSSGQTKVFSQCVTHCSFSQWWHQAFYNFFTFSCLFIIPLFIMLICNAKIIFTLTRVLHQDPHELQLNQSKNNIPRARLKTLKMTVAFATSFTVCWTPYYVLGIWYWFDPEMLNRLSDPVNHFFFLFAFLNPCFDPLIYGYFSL
In short: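 Calcium flux, agonist mode, human GnRHR stably integrated in HEK293; dye 1 h at 37 C before compound; Ex/Em=480/540 kinetic read, 3 min; 15 concentrations, triplicate.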

[4] = biological target: KiSS-1 receptor (Homo sapiens) (UniProt Q969F8); test: Human kisspeptin (KISS1R) small molecule agonists, calcium flux assay in KISS1R-HEK293 cells (AID 1920064; active = well fitted curve in the direction sought with a large enough effect in the repeat runs; an effect the other way counts as inactive or inconclusive)
KiSS-1 receptor (Homo sapiens), sequence (Q969F8 whole entry, looked up): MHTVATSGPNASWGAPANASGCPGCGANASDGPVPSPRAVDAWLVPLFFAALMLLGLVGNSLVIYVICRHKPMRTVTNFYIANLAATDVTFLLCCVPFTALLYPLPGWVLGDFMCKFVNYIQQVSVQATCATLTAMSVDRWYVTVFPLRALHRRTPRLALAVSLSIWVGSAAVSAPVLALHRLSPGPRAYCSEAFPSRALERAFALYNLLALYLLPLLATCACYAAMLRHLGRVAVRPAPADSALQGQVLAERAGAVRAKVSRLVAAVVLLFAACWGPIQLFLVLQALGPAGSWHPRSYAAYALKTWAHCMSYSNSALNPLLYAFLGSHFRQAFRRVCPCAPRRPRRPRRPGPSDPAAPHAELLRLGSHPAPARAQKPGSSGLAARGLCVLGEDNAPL
In short: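 Triplicate 15-concentration series were applied to dye-loaded human KISS1R HEK293 cells, and agonist-evoked calcium fluorescence was captured for 3 min.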

[5] = G protein-coupled receptor (GPCR) small molecule agonists, calcium flux assay: HEK293 wild type cell line counter screen (AID 1920065)
In short: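 Non-specific calcium responders were flagged by adding DMSO-dissolved compounds to dye-loaded cells and reading 480/540 nm fluorescence each second for 3 min; ATP served as positive control.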

[6] = p53 small molecule agonists, cell-based qHTS assay: qHTS cell viability counter screen (AID 1963581); note: nearly all actives have a fitted effect of over 45% in size
In short: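 Multiplexed with the reporter read, a CellTiter-Glo step (30 min, room temperature) gauges ATP-based viability of HCT-116 p53RE-bla cells after 16 h compound incubation at 37 C.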

[7] = biological target: 5-hydroxytryptamine receptor 2A (Homo sapiens) (UniProt P28223); test: 5-hydroxytryptamine receptor 2A (HTR2A) small molecule antagonists, cell-based qHTS assay (AID 1963586); note: nearly all actives have a fitted effect of over 45% in size
5-hydroxytryptamine receptor 2A (Homo sapiens), sequence (P28223 whole entry, looked up): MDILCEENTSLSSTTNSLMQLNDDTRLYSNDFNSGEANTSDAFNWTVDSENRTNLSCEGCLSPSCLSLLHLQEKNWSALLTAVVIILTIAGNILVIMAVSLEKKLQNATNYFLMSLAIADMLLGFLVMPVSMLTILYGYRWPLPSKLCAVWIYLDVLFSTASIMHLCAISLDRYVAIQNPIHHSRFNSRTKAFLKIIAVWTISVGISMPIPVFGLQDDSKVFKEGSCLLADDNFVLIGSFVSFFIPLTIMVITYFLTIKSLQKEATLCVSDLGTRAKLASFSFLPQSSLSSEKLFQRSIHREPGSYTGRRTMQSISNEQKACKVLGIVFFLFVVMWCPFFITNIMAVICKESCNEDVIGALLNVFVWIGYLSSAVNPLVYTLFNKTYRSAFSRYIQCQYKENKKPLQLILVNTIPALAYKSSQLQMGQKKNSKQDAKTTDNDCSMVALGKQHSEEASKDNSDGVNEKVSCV
In short: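 CHO cells stably expressing human HTR2A were plated for 18 h at 37 C, then loaded with calcium dye for 1 h. Compounds were preincubated 5 min at room temperature before DOI (4 nM solution) was added. Kinetic fluorescence was read for 3 min.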

[8] = biological target: 5-hydroxytryptamine receptor 2A (Homo sapiens) (UniProt P28223); test: 5-hydroxytryptamine receptor 2A (HTR2A) small molecule agonists, cell-based qHTS assay (AID 1963587); note: nearly all actives have a fitted effect of over 30% in size
In short: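 HTR2A-CHO cells, plated 18 h at 37 C/5% CO2, dye-loaded 1 h at 37 C; compounds in DMSO added by pin tool (agonist mode). Intracellular calcium flux read as kinetic fluorescence on FDSS over 2 min at 1 s intervals.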

[9] = biological target: Muscarinic acetylcholine receptor M1 (Homo sapiens) (UniProt P11229); test: Cholinergic receptor muscarinic 1 (CHRM1) small molecule agonists, cell-based qHTS assay (AID 1963589); note: nearly all actives have a fitted effect of over 35% in size; note: potency is the fitted concentration of half-maximal effect
Muscarinic acetylcholine receptor M1 (Homo sapiens), sequence (P11229 whole entry, looked up): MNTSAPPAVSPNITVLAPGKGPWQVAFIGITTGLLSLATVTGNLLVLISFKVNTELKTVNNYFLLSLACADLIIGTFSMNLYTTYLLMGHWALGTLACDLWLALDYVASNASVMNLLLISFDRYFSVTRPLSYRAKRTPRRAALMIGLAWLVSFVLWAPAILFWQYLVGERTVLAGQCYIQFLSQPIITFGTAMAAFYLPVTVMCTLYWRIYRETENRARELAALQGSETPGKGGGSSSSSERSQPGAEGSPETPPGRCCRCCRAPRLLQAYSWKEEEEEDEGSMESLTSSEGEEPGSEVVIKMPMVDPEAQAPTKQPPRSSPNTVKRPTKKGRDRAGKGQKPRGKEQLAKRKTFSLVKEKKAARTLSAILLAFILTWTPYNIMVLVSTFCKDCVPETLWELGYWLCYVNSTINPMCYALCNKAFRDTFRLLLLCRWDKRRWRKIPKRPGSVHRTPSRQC
In short: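 qHTS, 15-point titration, 3 independent runs: compounds pin-transferred onto dye-loaded CHRM1-CHO cells (human M1), calcium fluorescence followed every second to detect agonism.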

[10] = biological target: Beta-2 adrenergic receptor (Homo sapiens) (UniProt P07550); test: Adrenergic beta2 receptor (ADRB2) small molecule antagonists, cell-based qHTS assay (AID 1963592); note: nearly all actives have a fitted effect of over 50% in size; note: potency is the fitted concentration of half-maximal effect
Beta-2 adrenergic receptor (Homo sapiens), sequence (P07550 whole entry, looked up): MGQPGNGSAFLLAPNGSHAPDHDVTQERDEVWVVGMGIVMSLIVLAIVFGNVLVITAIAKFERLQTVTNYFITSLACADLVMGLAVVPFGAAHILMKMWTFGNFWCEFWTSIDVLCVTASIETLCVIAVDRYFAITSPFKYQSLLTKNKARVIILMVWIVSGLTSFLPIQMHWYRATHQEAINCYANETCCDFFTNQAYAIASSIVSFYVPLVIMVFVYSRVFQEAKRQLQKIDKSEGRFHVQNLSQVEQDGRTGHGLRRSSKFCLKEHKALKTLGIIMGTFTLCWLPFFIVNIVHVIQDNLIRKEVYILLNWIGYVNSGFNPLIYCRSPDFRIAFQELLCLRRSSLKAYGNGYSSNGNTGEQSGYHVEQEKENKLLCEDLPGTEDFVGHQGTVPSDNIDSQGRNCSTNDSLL
In short: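 Assay format: CHO-ADRB2 cells, 18-20hr seeding at 37C/5% CO2, then compound plus 1nM isoproterenol agonist mix for 0.5hr RT. Homogeneous time-resolved fluorescence cAMP detection after 1hr, expressed as 665/615 nm ratio.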

[11] = biological target: D(2) dopamine receptor (Homo sapiens) (UniProt P14416); test: Dopamine D2 receptor (DRD2) small molecule agonists, cell-based qHTS assay (AID 1963594); note: nearly all actives have a fitted effect of over 35% in size
D(2) dopamine receptor (Homo sapiens), sequence (P14416 whole entry, looked up): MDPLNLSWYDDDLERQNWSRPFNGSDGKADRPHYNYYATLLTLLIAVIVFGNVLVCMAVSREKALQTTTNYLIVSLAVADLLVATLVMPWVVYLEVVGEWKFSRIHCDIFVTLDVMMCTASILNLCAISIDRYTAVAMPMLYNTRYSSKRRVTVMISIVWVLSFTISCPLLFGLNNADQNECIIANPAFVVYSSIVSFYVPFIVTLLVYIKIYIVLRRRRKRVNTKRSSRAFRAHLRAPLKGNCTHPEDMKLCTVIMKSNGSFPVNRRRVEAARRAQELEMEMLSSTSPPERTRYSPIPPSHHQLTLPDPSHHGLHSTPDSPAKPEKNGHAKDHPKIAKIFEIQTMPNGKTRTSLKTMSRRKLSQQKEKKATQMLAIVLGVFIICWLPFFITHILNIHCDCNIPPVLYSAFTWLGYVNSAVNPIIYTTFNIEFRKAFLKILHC
In short: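 HEK293 cells stably expressing DRD2 were cultured 24 h at 37 C, then given Ro20-1724 (0.1 mM final) and compounds for 10 min at room temperature. NKH477 (200nM) was then added for 30 min. cAMP was read by HTRF.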

[12] = biological target: D(2) dopamine receptor (Homo sapiens) (UniProt P14416); test: Dopamine D2 receptor (DRD2) small molecule antagonists, cell-based qHTS assay (AID 1963595; active = well fitted inhibition curve with a large enough effect in the signal ratio in the repeat runs, with a control signal flat; the % refers to the signal ratio)
In short: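 In this cell-based antagonist screen, compounds act for 10 min at room temperature before a 30 min challenge with 12 nM quinpirole and 200 nM NKH477. cAMP is quantified by HTRF competition in DRD2-HEK293 cells containing 0.1 mM Ro20-1724.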

[13] = p53 small molecule agonists, cell-based qHTS assay with rat liver microsomes: qHTS cell viability counter screen (AID 1963580); note: nearly all actives have a fitted effect of over 45% in size
In short: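 Counter screen for cytotoxicity under metabolic activation: rat liver microsomes and NADPH, 0.5 mg/mL final each, added with compounds to p53RE-bla HCT-116 cells; 16 h at 37 C, then ATP luminescence read.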

[14] = biological target: Muscarinic acetylcholine receptor M1 (Homo sapiens) (UniProt P11229); test: Cholinergic receptor muscarinic 1 (CHRM1) small molecule antagonists, cell-based qHTS assay (AID 1963588); note: nearly all actives have a fitted effect of over 40% in size
In short: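 Compounds were tested at 15 concentrations in three independent runs. Dye-loaded CHRM1-CHO cells were exposed 5 min at room temperature before stimulation by acetylcholine added at 50nM. Intracellular calcium was read kinetically on FDSS for 3 min.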

[15] = cAMP Responsive Elements (CRE) small molecule agonists, cell-based qHTS assay (AID 1963590)
In short: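 Quantitative HTS for CRE agonists: HEK 293T CRE-bla cells, overnight plating, 3 h compound incubation at 37 C/5% CO2, then 2 h room-temperature LiveBLAzer B/G FRET substrate loading.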

[16] = cAMP Responsive Elements (CRE) small molecule antagonists, cell-based qHTS assay (AID 1963591; active = well fitted inhibition curve with a large enough effect in the signal ratio in the repeat runs, not every such curve was filed as active; the % refers to the signal ratio)
In short: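 Fluorescence intensity from cleaved LiveBLAzer B/G substrate (2 h, room temperature) quantified CRE-bla activity in HEK 293T cells exposed 3 h to compound with 0.25 uM final NKH477.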

[17] = biological target: Beta-2 adrenergic receptor (Homo sapiens) (UniProt P07550); test: Adrenergic beta2 receptor (ADRB2) small molecule agonists, cell-based qHTS assay (AID 1963593);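 note: CHO cells stably overexpressing human ADRB2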
In short: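 CHO cells stably over-expressing ADRB2 were plated overnight at 37C, then dosed with compounds plus a stimulation mix containing 100uM IBMX and 25uM Ro-20-1724 for 0.5hr at room temperature. cAMP was measured by HTRF competition, 1hr.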

SMILES | Potency [1] | Potency [2] | Potency [3] | Potency [4] | Potency [5] | Potency [6] | Potency [7] | Potency [8] | Potency [9] | Potency [10] | Potency [11] | Potency [12] | Potency [13] | Potency [14] | Potency [15] | Potency [16] | Potency [17]
COc1ccc(/C=C/C(=O)c2ccc(OC)cc2OC)cc1 | inactive | 29.8 µM (active) | inactive | inactive | inactive | inactive | inactive | inactive | inactive | inactive | inactive | inactive | – | – | – | – | –
O=C(NS(=O)(=O)/C=C/c1cccs1)c1ccc(F)cc1Br | inactive | 27.3 µM (active) | inactive | inactive | inactive | – | – | – | inactive | inactive | inactive | inactive | inactive | inactive | inactive | – | –
CC(=O)c1ccc2c(c1)Cc1ccccc1-2 | inactive | inactive | inactive | inactive | inactive | – | – | inactive | inactive | inactive | inactive | inactive | inactive | inactive | – | inactive | –
CCCCCCCCCCCCSCCOCCO | inactive | inactive | inactive | inactive | inactive | – | inactive | inactive | 0.0379 µM (active) | inactive | inactive | inactive | inactive | inactive | – | inactive | inactive
Cc1[nH]nc2c1N=C(c1ccccc1Cl)c1cc([N+](=O)[O-])ccc1N2 | 24.3 µM (active) | 54.5 µM (active) | inactive | inactive | inactive | – | inactive | inactive | inactive | 21.7 µM (active) | inactive | – | – | inactive | – | inactive | –
O=C(N[C@@H](c1ccccc1)[C@@H]1CCCCN1)c1cccc(C(F)(F)F)c1Cl | 43.3 µM (active) | inactive | 38.9 µM (active) | inactive | inactive | inactive | – | – | inactive | inactive | inactive | inactive | inactive | inactive | – | – | –
C[C@@H](C1=C(CCN(C)C)Cc2ccccc21)c1ccccn1 | inactive | inactive | inactive | inactive | inactive | – | inactive | inactive | inactive | – | – | inactive | inactive | – | inactive | inactive | –
CCOC(=O)c1ccc(C#Cc2ccc3c(c2)C(C)(C)CCS3)nc1 | inactive | inactive | inactive | inactive | inactive | – | inactive | inactive | inactive | inactive | inactive | inactive | inactive | inactive | – | – | inactive
C=CCOc1ccccc1OCC(O)CNC(C)C (stereo not drawn) | inactive | inactive | inactive | inactive | inactive | – | – | inactive | inactive | – | – | – | inactive | inactive | inactive | inactive | –
